Experimental data published in PubChem BioAssay (NCI).
About 83,000 compounds went through this panel and 20% of them were active in at least one assay; those are over-represented in the sample as a whole.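 Treatment: one concentration, 48 hours, 96-well format. Scoring: percent growth, with anything below 10 considered active.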 Activity calls are given as the source filed them.

Experiments:
Assay in all cases: NCI-60 one-dose screen, 48 h (100 = growth as untreated, 0 = no growth, -100 = all killed)
[1] = system: T-47D breast; conditions: 10 µM
[2] = system: BT-549 breast; conditions: 10 µM unless noted
[3] = system: MDA-MB-435 melanoma; conditions: 10 µM unless noted
[4] = system: SW-620 colon; conditions: 10 µM unless noted
[5] = system: MCF7 breast; conditions: 10 µM unless noted
[6] = system: HCT-116 colon; conditions: 10 µM unless noted
[7] = system: HCC-2998 colon; conditions: 10 µM unless noted
[8] = system: KM12 colon; conditions: 10 µM unless noted

Measured: growth

CC1(C)N=C(N)N=C(N)N1c1cccc(OCCOc2cccc([N+](=O)[O-])c2)c1
inactive: [1] 83.1% | [2] 37.8% | [3] 17.8% | [4] 48.6% | [5] 29% | [6] 10.9% | [7] 47.6% | [8] 22.2%

Cn1c(=O)c2c(-c3ccccc3F)n(-c3ccc4c(c3)OCO4)cc2n(C)c1=O
inactive: [1] 81.3% | [2] 95.1% | [3] 88.6% | [4] 102% | [5] 94.5% | [6] 85.8% | [7] 92.2% | [8] 102%

COc1cc(/C=C/c2cc(/C=C/c3ccc(O)c(OC)c3)n(-c3ccccc3)n2)ccc1O
active: [1] -23.9% | [2] -47.2% | [3] -67.3% | [4] -22.7% | [5] -5.71% | [6] -5.83% | [7] 5.82% | [8] -28%

Clc1ccc2c(N3CCN(c4ccnc(NC5CCCCC5)n4)CC3)ccnc2c1
inactive: [1] 26.1% | [2] 71.1% | [3] 42.7% | [4] 33.7% | [5] 26.5% | [7] 29.2% | [8] 35.5%
active: [6] 4.29%

O=C(CCc1nnc2sc(/C=C\c3ccccc3)nn12)c1nc2ccccc2[nH]1
inactive: [1] 61.1% | [2] 93.1% | [3] 83.8% | [4] 118% | [5] 77.3% | [6] 59.7% | [7] 95.8% | [8] 92.5%

O=C1NC(=O)C(CSc2ccccc2)(c2ccccc2)N1 (stereo unspecified)
inactive: [1] 93.4% | [2] 100% | [3] 112% | [4] 106% | [5] 101% | [6] 102% | [7] 96.4% | [8] 113%

COc1ccc(-c2c3c(N)c4c(nc3nc3c2c(C)nn3-c2ccccc2)CCCCC4)cc1
inactive: [1] 61.2% | [2] 80.9% | [3] 78.8% | [4] 83.5% | [5] 62.8% | [6] 27.9% | [7] 86.6% | [8] 84.2%

CC1SC(c2cccc(Oc3ccccc3)c2)N(CCc2cccs2)C1=O (stereo unspecified)
active: [1] 0.211% | [2] -69.2% | [3] -43.1% | [4] -3.96% | [5] -0.665% | [6] -85.6% | [7] -32.9% | [8] -25.2%

O=c1[nH]c(-c2ccccn2)nc2sc3c(c12)CCCCCC3
inactive: [1] 42.6% | [2] 62.2% | [3] 46.4% | [4] 25% | [5] 29.6% | [6] 24.6% | [7] 53.5% | [8] 33.6%

CC1(C)CC(=O)C2=C(C1)Nc1cc3c(cc1C2c1ccc(F)cc1)OCO3 (stereo unspecified)
inactive: [1] 85.3% | [2] 110% | [3] 102% | [4] 104% | [5] 90.6% | [6] 96.7% | [7] 102% | [8] 99.3%

O=C1/C(=C/c2ccc(Cl)cc2)N=C(c2ccccc2)N1CCc1cccs1
inactive: [1] 97.7% | [2] 59.8% | [3] 53.2% | [4] 51.3% | [5] 15.7% | [6] 28.5% | [7] 25.4% | [8] 99.2%

O/N=C/c1cccs1
inactive: [1] 111% | [2] 112% | [3] 99.8% | [4] 104% | [5] 99.2% | [6] 102% | [7] 111% | [8] 110%

Cc1ccc2c(c1)c(Sc1ccc(C(=O)NO)cc1)c1n2CN(C)CC1
active: [4] 7.66% | [6] -11.2%
inactive: [1] 23.4% | [2] 54.3% | [3] 18.9% | [5] 16.6% | [7] 14.9% | [8] 27.7%

Clc1ccc(Nc2ccnc(N3CCN(c4ccnc5cc(Cl)ccc45)CC3)n2)cc1
inactive: [1] 15.2% | [2] 52.2% | [3] 13.3% | [4] 48.5% | [5] 17.5% | [6] 13.5% | [7] 64.7% | [8] 36.8%

Brc1ccccc1Nc1ccc2nnc(-c3ccncc3)n2n1
inactive: [1] 80.6% | [2] 107% | [3] 105% | [4] 102% | [5] 84.9% | [6] 94.9% | [7] 113% | [8] 94.1%

OC[C@@H](O)[C@@H](O)CO
inactive: [1] 103% | [2] 101% | [3] 100% | [4] 98.4% | [5] 99.9% | [6] 102% | [7] 102% | [8] 105%

CN1CCc2c(c3ccccc3c3ccccc23)C1
inactive: [1] 55.5% | [2] 94.7% | [3] 51.4% | [4] 28.7% | [5] 26.4% | [6] 16.9% | [7] 70% | [8] 39.1%

COc1ccc(/C=C2\CN(Cc3cn(CCCNc4ccnc5cc(Cl)ccc45)nn3)C/C(=C\c3ccc(OC)c(OC)c3)C2=O)cc1OC
active: [2] -56.1% | [3] -28.9% | [4] -16.7% | [6] -64.6% | [7] -87% | [8] -64%
inactive: [1] 49.5% | [5] 36.9%

COc1ccc(C(=O)C2=CC(=O)C(=O)C2)cc1OC
inactive: [1] 99.7% | [2] 93.8% | [3] 106% | [4] 107% | [5] 95.9% | [6] 103% | [7] 108% | [8] 106%

COc1ccccc1CNCCCCCCCCCCCCN1C(=O)c2ccc3c4c(ccc(c24)C1=O)C(=O)N(CCCCCCCCCCCCNCc1ccccc1OC)C3=O
active: [6] -43%
inactive: [1] 119% | [2] 70.5% | [3] 58% | [4] 74.1% | [5] 26.7% | [7] 80.9% | [8] 46.6%

O=C(c1ccc2ncc(-c3nc(NC4CC4)ncc3F)n2c1)N1CCOCC1
active: [5] 5.99% | [6] 0.221% | [8] 2.99%
inactive: [1] 32.2% | [2] 52.4% | [3] 32% | [4] 10.2% | [7] 71.3%

COc1ncc(F)c(OC)n1
inactive: [1] 104% | [2] 108% | [3] 106% | [4] 107% | [5] 96.6% | [6] 101% | [7] 110% | [8] 105%

CC(C)(C)[Si](C)(C)OC1[C@@H](O[Si](C)(C)C(C)(C)C)[C@@H](CNC(=O)NC(=O)C(F)(F)F)O[C@H]1n1cnc2c(NC(=O)Nc3ccccc3)ncnc21 (stereo partly specified)
inactive: [1] 85.5% | [2] 96% | [4] 71.2% | [5] 48.3% | [6] 57.2% | [7] 79.3% | [8] 24%
active: [3] -4.83%

CC(C)N1CCN(c2ccc(OC[C@H]3CO[C@](Cn4cncn4)(c4ccc(Cl)cc4Cl)O3)cc2)CC1
inactive: [1] 105% | [2] 84.4% | [3] 69.7% | [4] 98.4% | [5] 95% | [6] 77.7% | [7] 104% | [8] 95.4%

C=CC(=O)N1CC2(CC(n3nc(-c4ccc(Oc5ccccc5)cc4)c4c(N)ncnc43)C2)C1
inactive: [1] 36.4% | [2] 29.9% | [3] 30.4% | [4] 78.8% | [5] 26.5% | [6] 45.4% | [7] 64.9% | [8] 48.9%

COc1nc2c(cc1S(=O)(=O)c1ccccc1)CCc1c-2cnn1-c1ccccc1Cl
inactive: [1] 26.5% | [2] 51.8% | [3] 65.7% | [4] 79.1% | [5] 42.2% | [6] 48.4% | [7] 77.7% | [8] 49.7%

O=c1nc(NO)[nH]c(=O)n1Cc1ccccc1
inactive: [1] 92.8% | [2] 103% | [3] 101% | [4] 108% | [5] 98.9% | [6] 105% | [7] 106% | [8] 105%

O=c1oc2ccccc2cc1-c1csc(N=Nc2c(O)[nH]c3ccc(Br)cc23)n1
inactive: [1] 107% | [2] 102% | [3] 98.8% | [4] 103% | [5] 94% | [6] 98.1% | [7] 102% | [8] 103%

CN1CCN(CCCn2c3c(sc4ncccc43)c(=O)n3nnc(-c4ccccc4)c23)CC1
active: [4] -44.5% | [5] -90.6% | [6] -92.6% | [8] -32.1%
inactive: [1] 113% | [2] 93.5% | [3] 97.9% | [7] 99.2%

CN1CCN(c2nc(-c3ccncc3)nc3sc4c(c23)CCCCCC4)CC1
inactive: [1] 90.9% | [2] 44.3% | [3] 77.7% | [4] 77.1% | [5] 60.6% | [6] 56.5% | [7] 37.4% | [8] 90.9%

COC(=O)c1c2c(c(C)[n+]([O-])c1C)C(=O)C=C(NCc1cccc(Cl)c1)C2=O
active: [1] -37.6% | [2] -82.3% | [3] -92.1% | [4] -31.4% | [5] -61.3% | [6] -13.7% | [7] -38.3% | [8] 0.497%

CN(C)C(=S)SCN1C(=O)c2ccc([N+](=O)[O-])cc2S1(=O)=O
inactive: [1] 102% | [2] 80.8% | [3] 101% | [4] 90.1% | [5] 97.4% | [6] 95.7% | [7] 102% | [8] 96.1%
